The record followed here is PubChem BioAssay (NCI).

Molecules are shown by their SMILES. About 83,000 compounds went through this panel and 20% of them were active in at least one assay; those are over-represented in the sample as a whole.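 Values shown are percent growth following 48 h exposure of cells in 96-well plates to a single concentration of compound; below 10 was considered active.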 A number with no mark means an inactive call. Calls of active or inactive are those of the source.

Some test systems named below: NCI-H23 lung; NCI-H226 lung; NCI-H322M lung; HOP-62 NSCLC; NCI-H460 lung; HOP-92 NSCLC; NCI-H522 lung; A549/ATCC NSCLC; 786-0 renal; COLO 205 colon.
Holding throughout (assay): NCI-60 one-dose screen, 48 h (100 = growth as untreated, 0 = no growth, -100 = all killed)
What all share (details): 10 µM unless noted

In the case of `O=C(/C=C(/C=C/c1csc2ccccc12)OB(F)F)/C=C/c1csc2ccccc12`, the growth in the assay with NCI-H23 lung was 23%; with NCI-H226 lung, 27.9%; in the assay with NCI-H322M lung, 96.9%; with HOP-62 NSCLC, 90.7%; with NCI-H460 lung, 66.7%; in the assay on HOP-92 NSCLC it was 44.6%. Further, the growth was 2.34% (active) with NCI-H522 lung, 70.1% with A549/ATCC NSCLC, -2.14% (active) in the assay with 786-0 renal and -2% (active) with COLO 205 colon.
Regarding `O=C(Nc1ncc(Cc2cc(Cl)ccc2Cl)s1)c1cccs1`, the growth in the assay with NCI-H23 lung is 71.6%; in the assay on NCI-H226 lung, 81%; in the assay with NCI-H322M lung it was 62.7%; in the assay on HOP-62 NSCLC, 55.1%; in the assay with NCI-H460 lung, 33.8%; in the assay with HOP-92 NSCLC, 48.4%. For the same molecule, the growth in the assay with NCI-H522 lung was 43.9%; with A549/ATCC NSCLC it was 38.3%; with 786-0 renal, 78.3%; with COLO 205 colon, 67.5%.
For the molecule `c1ccc2c(-c3c[nH]c4ccccc34)c3c(cc2c1)[nH]c1ccccc13`, the growth is 69.9% with NCI-H23 lung; 86.2% with NCI-H226 lung; 83.7% in the assay on NCI-H322M lung; 60.4% with HOP-62 NSCLC; 68.9% in the assay on NCI-H460 lung; 83.3% in the assay on HOP-92 NSCLC. For the same molecule, the growth in the assay on NCI-H522 lung was 51.7%; in the assay on A549/ATCC NSCLC, 62%; in the assay on 786-0 renal, 51.9%; in the assay with COLO 205 colon, 83.3%.
For `CCc1c(Cl)nc(N)nc1Nc1ccc(C)c(C)c1`, the growth in the assay on NCI-H23 lung was 96.9%; with NCI-H226 lung, 83.5%; in the assay with NCI-H322M lung, 110%; in the assay with HOP-62 NSCLC, 92.7%; in the assay on NCI-H460 lung, 80.7%; with HOP-92 NSCLC, 112%. In addition, the growth in the assay on NCI-H522 lung is 81.9%; in the assay with A549/ATCC NSCLC, 99.3%; with 786-0 renal it was 101%; in the assay on COLO 205 colon it was 106%.
In the case of `Clc1ccc(-c2ccc(CNCC3CCNCC3)o2)c(-c2ccccc2)c1`, the growth with NCI-H23 lung was -39.8% (active); with NCI-H226 lung, -12.1% (active); in the assay on NCI-H322M lung, -25.7% (active); in the assay with HOP-62 NSCLC, -78.3% (active); with NCI-H460 lung it was -86.7% (active); with HOP-92 NSCLC, -39.3% (active). In addition, the growth in the assay on NCI-H522 lung was -70.7% (active); in the assay on A549/ATCC NSCLC it was -79.5% (active); in the assay with 786-0 renal it was -90.2% (active); in the assay with COLO 205 colon it was -76.3% (active).
With `CNC(=O)c1cccc(Cn2nc(C)c(NC(=O)c3ccc(COc4ccc(C(F)(F)F)cc4C)cc3)c2C)n1`, the growth in the assay with NCI-H23 lung is 43.5%; in the assay with NCI-H226 lung it was 44.4%; with NCI-H322M lung it was 88.9%; in the assay on HOP-62 NSCLC it was 46%; with NCI-H460 lung, 50.8%; in the assay with HOP-92 NSCLC it was 74.4%. Moreover, the growth was 40% in the assay on NCI-H522 lung, 39.1% in the assay on A549/ATCC NSCLC, 61.9% in the assay on 786-0 renal and 37.3% in the assay on COLO 205 colon.
Consider `Brc1ccc(Nc2csc(-c3ccccn3)n2)cc1`, for which the growth was 87.7% with NCI-H23 lung; 70.1% in the assay on NCI-H226 lung; 84.1% with NCI-H322M lung; 88.2% with HOP-62 NSCLC; 96.7% with NCI-H460 lung; 102% in the assay on HOP-92 NSCLC. For the same molecule, the growth is 78.9% with NCI-H522 lung, 99.4% with A549/ATCC NSCLC, 98.9% with 786-0 renal and 111% with COLO 205 colon.
In the case of `COCCCN1CC(O)=C(c2nc(-c3ccc(C)cc3)cs2)C1=N`, the growth in the assay with NCI-H23 lung was 96%; in the assay with NCI-H226 lung it was 96.3%; in the assay with NCI-H322M lung, 97.3%; in the assay with HOP-62 NSCLC, 91.6%; in the assay with NCI-H460 lung, 153%; in the assay with HOP-92 NSCLC, 147%. Besides, the growth with NCI-H522 lung is 106%; with A549/ATCC NSCLC, 85.4%; in the assay with 786-0 renal it was 94.8%; in the assay on COLO 205 colon it was 133%.
Consider `N#C/C(=C\c1ccc(Cl)cc1)n1nnc2cc(F)c(F)cc21`, for which the growth in the assay with NCI-H23 lung is 30%; with NCI-H226 lung, 83.8%; in the assay with NCI-H322M lung, 33.9%; in the assay with HOP-62 NSCLC, 59.1%; in the assay with NCI-H460 lung it was -22.2% (active); in the assay on HOP-92 NSCLC, 5.41% (active). For the same molecule, the growth in the assay on NCI-H522 lung is 3.72% (active); in the assay on A549/ATCC NSCLC, 32.8%; with 786-0 renal, 14.7%; with COLO 205 colon, 8.61% (active).
For the molecule `Cc1cc2nc3c4cccc(O)c4n(CCN(C)C)c3nc2cc1C`, the growth in the assay on NCI-H23 lung is 32.3%; in the assay with NCI-H226 lung, 37%; with NCI-H322M lung, 38%; in the assay on HOP-62 NSCLC, 31.7%; in the assay on NCI-H460 lung, 9.09% (active); with HOP-92 NSCLC, 55.1%. Also, the growth with NCI-H522 lung was 31%; with A549/ATCC NSCLC it was 20.4%; in the assay on 786-0 renal it was 40.4%; with COLO 205 colon, 59.7%.
With `O=C1Nc2cc(-c3cccc([N+](=O)[O-])c3)ccc2/C1=C/c1ccc[nH]1`, the growth is 48.4% in the assay on NCI-H23 lung; 50.6% in the assay with NCI-H226 lung; 58.3% in the assay with NCI-H322M lung; 76.4% in the assay on HOP-62 NSCLC; 47.6% in the assay with NCI-H460 lung; 72.5% with HOP-92 NSCLC. Besides, the growth in the assay on NCI-H522 lung was 78.3%; with A549/ATCC NSCLC, 101%; in the assay with 786-0 renal, 107%; in the assay with COLO 205 colon, 85.9%.
For `COc1cc(/C=N/NC(=O)c2cnn3c2NC(c2ccccc2)C3)ccc1OCc1ccccc1` (stereo not given), the growth in the assay on NCI-H23 lung was 32.8%; in the assay with NCI-H226 lung, 40.2%; with NCI-H322M lung it was 28.6%; in the assay on HOP-62 NSCLC it was -1.18% (active); with NCI-H460 lung, -54% (active); in the assay with HOP-92 NSCLC, 7.9% (active). Also, the growth in the assay with NCI-H522 lung is 19.1%; with A549/ATCC NSCLC it was -29.8% (active); with 786-0 renal, 0.422% (active); in the assay with COLO 205 colon, -2.34% (active).
Turning to `CCCCCN1C=C/C(=C\C(=O)n2ccc3ccccc32)c2ccccc21`, the growth was 77% with NCI-H23 lung; 70.3% with NCI-H226 lung; 87.7% in the assay with NCI-H322M lung; 81.9% in the assay with HOP-62 NSCLC; 91% in the assay with NCI-H460 lung; 83.3% in the assay with HOP-92 NSCLC. Besides, the growth in the assay with NCI-H522 lung is 77%; with A549/ATCC NSCLC, 89.4%; with 786-0 renal it was 94.8%; with COLO 205 colon it was 89.4%.
